Rows were chosen to be rich in hits. Some 1.6% of all compounds tested hit in one or more screens of this group.
Dyrk1A ADPGlo = rat Dyrk1A kinase inhibitors, primary screen, biochemical, single point, plate reader; Dual specificity tyrosine-phosphorylation-regulated kinase 1A (Rattus norvegicus), Q63470; inhibition, % at 12.5 µM; ADP-Glo luminescence, NFATc1 peptide; 0.43% of 310,000 active; in the data active means inhibition above about 50%;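 further: plate controls were vehicle with enzyme for no effect and no enzyme for full effect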
dFosB act-1 = activators of delta FosB homodimer, primary screen, biochemical, fluorescence polarization, TAMRA-CDK5 oligo, single point. purified delta FosB; percent of positive-control signal above neutral wells. activation, % at 25 µM. 0.99% of 340,000 active. AID 493131, 2011;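 active means mean activation above about 17%, with every replicate also reaching it, limit read from the data, passing the limit was not always enough; inconclusive means only one of the two conditions met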
Bfl-1 A1 inh = caspase 3/7 activation in MEF A1-2A-BIM cells, primary screen, A1 inhibitor project, cell-based, luminescence, HTS. Caspase-Glo 3/7 luminescence, 3 h; percent of clofoctol response, vehicle zero. caspase activation, % (no concentration beside the values). 0.066% of 330,000 active;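 active means over half of replicate activation scores above 10%, or exactly half above 10 with the replicate mean above 10; inconclusive means replicate mean below 10 yet half the replicates above 10; inactive means over half of replicates below 10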
B2AR ag = beta2AR agonists driving receptor internalization, primary screen, cell-based, FAP fluorogen, flow cytometry; Am2.2-beta2AR cells; response, % (no concentration beside the values); 0.43% of 340,000 active; AID 504454, 2011;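 active means response above a set limit, near 3 SD of response in nonfluorescent compounds, cut at about 42% in these data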
Target sequence (P07550 whole entry, looked up): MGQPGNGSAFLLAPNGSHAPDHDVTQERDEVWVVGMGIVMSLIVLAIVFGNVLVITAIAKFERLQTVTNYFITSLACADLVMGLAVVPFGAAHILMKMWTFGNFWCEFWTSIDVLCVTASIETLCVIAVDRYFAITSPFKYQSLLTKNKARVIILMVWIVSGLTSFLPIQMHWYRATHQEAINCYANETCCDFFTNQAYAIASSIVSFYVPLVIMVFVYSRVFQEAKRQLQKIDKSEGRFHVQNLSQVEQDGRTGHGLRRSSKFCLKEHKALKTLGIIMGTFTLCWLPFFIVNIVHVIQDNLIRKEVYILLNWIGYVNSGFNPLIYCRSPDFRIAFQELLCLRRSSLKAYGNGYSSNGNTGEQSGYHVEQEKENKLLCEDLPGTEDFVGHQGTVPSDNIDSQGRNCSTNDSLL
dFosB act-2 = activators of mouse delta FosB DNA binding, confirmation, biochemical, fluorescence polarization, TAMRA-CDK5 oligo, cherry-picked samples; shares compounds with dFosB act-1; purified delta FosB; normalised: neutral wells 0, positive control 100; activation, % at 24.9 µM; 2,400 tested, under 10 active;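 active means highest replicate activation at or above 34% and every replicate reaching that threshold; inconclusive means meets only one of the two criteria; inactive means meets neither criterion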;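 further: higher polarization means more probe DNA bound by delta FosB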
Numbers without * were called inactive; ? = inconclusive; nt = no result given.

SMILES	Dyrk1A ADPGlo	dFosB act-1	Bfl-1 A1 inh	B2AR ag	dFosB act-2
Cc1ccc(COc2cccc(/C=N/NC(=O)c3nnn(-c4nonc4N)c3C)c2)cc1	-3.9	52.6*	0.2	3.7	-0.3
CCc1nonc1NC(=O)c1oc2ccc(F)cc2c1C	1.5	34.8*	nt	-5.0	0.7
O=C(Nn1c(C2CCCCC2)nc2ccccc2c1=O)c1ccc([N+](=O)[O-])cc1Cl	-6.1	42.7*	-0.5	8.4	3.2
Cc1sc2nc(SCC(=O)Nc3ccccc3F)[nH]c(=O)c2c1C	-2.0	22.5*	0.4	1.5	0.2
COc1ccc(NC(=O)Cn2cc(C#N)c3ccccc32)cc1	nt	41.7*	0.7	8.1	1.8
CC(C)C[C@H]1CNC(=S)N1CC1CCCN1C[C@H](Cc1ccccc1)N1C[C@H](Cc2ccc(O)cc2)N(CC2CCCCCC2)C1=S (stereo partly drawn)	nt	56.5*	nt	3.9	6.9
O=C(COC(=O)c1ccc2ncsc2c1)NCc1cccc(Cl)c1	nt	-13.1	-0.1	0.5	nt
CCOc1ccc(-n2c(=O)c3sccc3n(Cc3ccc(C)cc3)c2=O)cc1	-2.5	25.7*	1.0	-2.9	4.8
C=CC[C@H]1C=C[C@@H](C(C(=O)OC)C(=O)OC)CN1C(C)=O	nt	-2.9	nt	1.8	nt
COc1ccc(Nc2nc(N)c([N+](=O)[O-])c(NCCO)n2)cc1	nt	nt	-0.2	3.6	nt
Cc1ccc(OCCCCN(C)Cc2ccccc2)c(Br)c1	1.5	24.9*	0.3	16.2	-0.1
O=C(Nc1nc(-c2ccc3c(c2)OCO3)cs1)C1COc2ccccc2O1 (stereo not drawn)	19.9	-9.3	1.2	9.8	nt
N/C(CC(=O)Nc1ccc(F)c(Cl)c1)=N\OC(=O)c1cccs1	-2.2	23.2*	0.4	3.7	0.9
COc1cc(OC)cc(C(=O)NNC(=O)c2cc(S(=O)(=O)N3CCOCC3)ccc2F)c1	nt	-2.2	-0.1	7.2	nt
Cc1ccc(C(=O)OCC(=O)Nc2ccccc2C(F)(F)F)cc1S(=O)(=O)N1CCOCC1	-4.1	-8.3	-0.1	5.3	nt
COc1ccc(CCN2CC(C(=O)OCC(=O)NC(C)c3cccc(Cl)c3)CC2=O)cc1OC (stereo not drawn)	1.2	-7.4	0.7	6.8	nt
COc1ccc(Cn2c(SCc3ccccc3C)nc3cc(OC)c(OC)cc3c2=N)cc1	1.2	45.3*	0.4	34.3	1.8
O=C1NC(Cc2ccccc2)c2nc3ccccc3c(=O)n2-c2ccc(Cl)cc21 (stereo not drawn)	nt	nt	0.4	nt	nt
CC(=O)c1ccc(OCc2cc(C(=O)NCCn3nc(C)cc3C)no2)cc1	-8.7	-16.4	0.6	-0.5	nt
CC(=O)C1CCC2C3CCC4=CC(=O)CC[C@]4(C)[C@@]3(F)C(O)C[C@]12C (stereo partly drawn)	2.7	2.9	0.8	-14.6	nt
C=CCNC(=O)c1n[nH]c2c1CC(C(C)(C)CC)CC2 (stereo not drawn)	23.2	-9.0	0.5	-24.1	nt
CN=Cc1sc2ccccc2c1O	9.4	0.4	0.6	-6.1	nt
Cc1ccc(/C=N/NC(=O)c2cc3c(ccc4ccccc43)o2)o1	1.9	24.7*	nt	10.6	-1.2
COc1ccc(NC(=O)c2cc(-c3cccnc3)nc3ccc(C)cc23)cc1OC	-0.8	7.5	nt	32.5	nt
CCCNc1c(NS(=O)(=O)c2ccc(C3CCCCC3)cc2)c(=O)oc2ccccc12	0.2	82.1*	-0.8	1.3	0.6
SMILES	Dyrk1A ADPGlo	dFosB act-1	Bfl-1 A1 inh	B2AR ag	dFosB act-2
CNc1c(NS(=O)(=O)c2ccc(Br)cc2)c(=O)oc2ccccc12	1.4	98.7*	0.0	-0.1	-0.2
CCOc1ccc(-c2c(C(=O)N/N=C/c3ccc(C)s3)nnn2-c2nonc2N)cc1	-0.5	57.8*	1.4	13.6	2.7
COc1ccccc1NS(=O)(=O)c1cccc(NC(=O)Nc2ccc(Cl)cc2)c1	-0.7	25.7*	-0.1	6.4	1.3
O=C(Nc1nnc(CSCc2ccc(Cl)cc2)s1)c1cccc([N+](=O)[O-])c1	-6.8	-2.0	0.0	26.7	nt
O=C(Cc1nnc(NC(=O)c2ccccc2)s1)N/N=C/c1ccco1	6.7	21.0*	0.3	-20.0	3.7
CCOc1ccc2[nH]c3c(=O)n(CCc4ccc(OC)cc4)cnc3c2c1	-2.7	18.3*	-0.2	-0.3	-1.4

Screening data as filed in PubChem.
